# Compounds with a hit are over-represented: about 15% of the library has one in this group of screens.
# TDP1 cell noCPT: qHTS for Inhibitors of human tyrosyl-DNA phosphodiesterase 1 (TDP1): qHTS in cells in absence of CPT; 420,000 compounds, 15% hits; Potency, µM (titrated, usually from 46.2 µM), for the others: top-dose activity change, negative = growth inhibition, hits mostly inhibitors; DT40 Tdp1-/- hTDP1 cells, no CPT, ATP luminescence, 48 h; also: nearly all actives have a fitted effect of over 55% in size
#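 A cellular qHTS used chicken DT40 cells lacking endogenous Tdp1 but carrying stably transfected human TDP1. Compounds were applied without camptothecin, and cell growth kinetics were judged by ATP-dependent luminescence after ≥48 hr.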
# DT40 TDP1 CPT: DT40-hTDP1 cell growth loss with CPT; chicken DT40 Tdp1-/-;hTDP1 cells + 20 nM CPT, ATP luminescence, 48 h; Potency, µM (series often up to 46.2 µM), for the others: at the top dose activity change, negative = growth inhibition, most hits filed as inhibitors; 420,000 compounds, 12% hits; AID 686979; also: nearly all actives have a fitted effect of over 55% in size
#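 Chicken DT40 Tdp1-/- cells complemented with human TDP1, 400 cells/well, exposed to compounds plus 20 nM camptothecin for at least 48 h at 37 C; viability read as ATP content by CellTiter-Glo luminescence.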
# Gal4-VP16 FLuc: Gal4-VP16 reporter inhibition counter-screen; Drosophila S2 Gal4-VP16 UAS-luciferase, luminescence, 20 h; Potency, µM (titrated, usually from 53.6 µM), for inactives: top-dose activity, negative = inhibition, actives largely listed as inhibitors; 310,000 compounds, 3.5% hits;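 also: Gal4-VP16 expression switched on by copper sulfate through the metallothionein promoter; nearly all actives have a fitted effect of over 50% in size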
# RORgamma inh: blocks mouse ROR gamma transcriptional activity | Drosophila S2 Gal4-RORgamma UAS-luciferase reporter, 20 h | Potency, µM (top dose mostly 53.6 µM), without a hit: at the highest dose activity change, negative = inhibition, most hits filed as inhibitors | 310,000 compounds, 5.4% hits; also: nearly all actives have a fitted effect of over 60% in size
#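 A Gal4/UAS one-hybrid system in insect cells: metallothionein-promoter Gal4–ROR gamma fusion plus Photinus luciferase reporter. Copper sulfate 700 uM final, 20 hr ambient incubation, luminescent detection after 10 min with reagent.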
# ALOX12 inh: inhibitors of human 12S-lipoxygenase ALOX12 | purified 12hLO, xylenol orange hydroperoxide absorbance | 580,000 compounds, 1.1% hits | Potency, µM (top dose mostly 108 µM), for inactives: at the highest dose activity change, negative = inhibition, usual class: inhibitors | P18054
# Target sequence (P18054 whole entry, looked up): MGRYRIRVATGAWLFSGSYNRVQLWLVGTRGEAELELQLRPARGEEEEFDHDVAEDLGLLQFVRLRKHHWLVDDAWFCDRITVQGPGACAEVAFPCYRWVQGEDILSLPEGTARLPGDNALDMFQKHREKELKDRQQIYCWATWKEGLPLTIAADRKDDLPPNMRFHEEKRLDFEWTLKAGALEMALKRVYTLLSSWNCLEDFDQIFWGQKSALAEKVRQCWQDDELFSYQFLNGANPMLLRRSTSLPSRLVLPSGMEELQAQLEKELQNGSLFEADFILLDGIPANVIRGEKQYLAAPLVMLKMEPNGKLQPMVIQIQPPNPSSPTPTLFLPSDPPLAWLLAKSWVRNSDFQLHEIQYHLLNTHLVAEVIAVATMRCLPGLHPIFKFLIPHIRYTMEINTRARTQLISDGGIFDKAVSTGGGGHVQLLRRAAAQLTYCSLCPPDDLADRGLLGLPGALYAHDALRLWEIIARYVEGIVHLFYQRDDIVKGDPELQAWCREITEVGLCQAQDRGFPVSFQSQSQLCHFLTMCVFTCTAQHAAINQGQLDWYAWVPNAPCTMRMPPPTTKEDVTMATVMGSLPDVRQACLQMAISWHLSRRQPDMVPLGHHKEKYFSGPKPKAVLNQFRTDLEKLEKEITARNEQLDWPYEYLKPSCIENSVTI
#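 Hydroperoxide product was detected by ferrous iron/xylenol orange as the 573 to 405 nm absorbance ratio. Arachidonic acid at 40 uM (final) was turned over for 30 min at room temperature by 150 nM human 12hLO, pH 7.0 Hepes buffer, after 15 min compound preincubation.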
# ELG1 repair inh: inhibitors of ELG1-dependent DNA repair in HEK293T cells. HEK293T ELG1-luciferase reporter, luminescence, 16 h; DNA damage induced by 5-fluorouridine. Potency, µM (series often up to 46.1 µM), for inactives: at the highest dose activity change, negative = inhibition, most hits filed as inhibitors. 330,000 compounds, 2.3% hits. AID 504467; also: nearly all actives have a fitted effect of over 55% in size
#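 Reporter activity after DNA damage by 5-fluorouridine is monitored. Compound-treated cells incubate 16 hr at 37 °C, then ONE-Glo is added for 30 min before luminescence reading.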
# * marks the source's active call; other numbers are inactive results; i = inactive; u = inconclusive; x = not tested or not shown; ! = repeats disagree; [ ] = dose if it differs, or a comment. Calls follow the shape of the dose curve; as a rule, active = well fitted curve in the direction sought with a large enough effect; inconclusive = small, poorly fitted or top-dose-only effect, or another doubt; inactive = no such curve, though single readings can be large; an effect the other way counts as inactive or inconclusive. % is scaled to controls: 0 for no effect and ±100 for the full control effect; potency is read from the fitted curve at half-maximal effect.
SMILES,TDP1 cell noCPT,DT40 TDP1 CPT,Gal4-VP16 FLuc,RORgamma inh,ALOX12 inh,ELG1 repair inh
COC(=O)c1ccc2nc(C3CCCCC3)c(Cc3ccccc3)n2c1,9.2µM*,16.4µM*,x,x,u,x
CCCCCCn1c(=O)n2n(c1=O)C[C@]1(OC(=O)NCc3ccccc3)CN(S(=O)(=O)c3ccc(C)cc3)C[C@]1(O)C2,14.6µM*,u,x,x,u,x
CCCCC1=CC2=CC(=O)C(C)(OC(=O)c3cccs3)C(=O)C2=CO1 (centres undefined),-5.2%,-0.8%,5.2%,14.6%,28.2µM*,x
CC(=O)Nc1ccc(S(=O)(=O)N(Cc2ccccc2)c2ccccc2)cc1,u,-1.6%,1.6%,-30.6%,-3.3%,-6.3%
COCCCNC(=O)c1oc2ccc(S(=O)(=O)N(C)C3CCCCC3)cc2c1C,u,u,-2.9%,-2.7%,0.0%,-29.3%
COc1cccc(/C=C/C(=O)Nc2cccc(C(C)=O)c2)c1OC,u,u,u,1.41µM*,-9.9%,u
Cc1ccc(C2NC(=O)N(CC(=O)Nc3c(C)cccc3Cl)C3=C2C(=O)OC3)cc1 (centres undefined),x,x,x,x,2.2%,x
CCCC[C@@H]1CN=C(N)N1CC(C)(C)C,23.1µM*,u,x,x,3.0%,x
Cc1ccc(/C=N/NC(=O)c2cccc(Br)c2)s1,x,x,x,x,-4.3%,x
COc1ccc(-c2nc3sc(CCNC(=O)C(=O)Nc4c(C)cccc4C)c(C)n3n2)cc1,-12.6%,-5.8%,x,x,-22.2%,x
NC(=O)CC(NC(=O)c1ccccc1)c1ccc(N2CCN(c3ccc(F)cc3)CC2)c([N+](=O)[O-])c1 (centres undefined),8.2µM*,18.4µM*,22.4µM*,12.9%,u,u
CNC(=O)c1ccc(NC(=O)c2cccc(N(C)C)c2)cc1,x,x,x,x,-3.5%,x
CCOC(=O)C1=C(C)N=c2s/c(=C\c3ccc(OCC(=O)O)c(OC)c3)c(=O)n2C1c1ccc(OC)cc1 (centres undefined),6.6%,-17.5%,-14.5%,-15.2%,0.0%,9.1%
O=C(NCc1ccc(NC(=O)C2CC2)cc1)c1ccc[n+]([O-])c1,x,x,x,x,-16.8%,x
CCCOc1ccc(-c2c(C(=O)N/N=C/c3ccc(OCC)cc3)nnn2-c2nonc2N)cc1,-14.2%,-2.9%,10µM*,10µM*,-3.0%,u
COc1cc(Cl)ccc1OC1(C)CCN(Cc2cccc(OC)c2OC)C1 (centres undefined),16.4µM*,13µM*,x,x,-6.7%,x
Cc1cc(C(=O)CSc2cccc[n+]2[O-])c(C)n1-c1ccc(OC(F)F)cc1,u,20.6µM*,-6.3%,-39.6%,14.6%,u
COc1ccc(-c2nnc(NC(=O)Cc3ccccc3)o2)cc1,u,u,2.82µM*,1.58µM*,4.3%,7.6%
Cc1ccc(-c2nnc(Nc3ccc(Cl)c(Cl)c3)c3ccccc23)cc1S(=O)(=O)N(C)C,u,u,x,x,-18.1%,x
Cc1nc2ccccc2c(=O)n1/N=C/c1ccc(N(C)C)cc1,-18.9%,-0.8%,2.4%,20.2%,19.3%,18.9%
COc1ccc(CNC(=O)COc2cc(O)c3c(c2)OC(C)(C)CC3=O)cc1,0.82µM*,32.6µM*,-5.1%,18.1%,-8.8%,-5.7%
O=C(CCCc1ccccc1)Nc1ccc(Br)cc1F,u,14.6µM*,8.5%,36.4%[1.91 µM],x,u
NC(Cc1cnc[nH]1)c1csc(Nc2ccc(C(F)(F)F)cn2)n1 (centres undefined),-25.8%,-21.3%,x,x,-4.2%,x
O=C(CCn1ccc(=O)[nH]c1=O)N[C@H](c1ccccn1)C1CC(O)C1 (some centres undefined),x,x,x,x,-23.0%,x
Cn1c(=O)c2c(nc(NCc3ccco3)n2C/C=C/c2ccccc2)n(C)c1=O,0.651µM*,1.46µM*,4.47µM*,2.24µM*,-12.7%,4.61µM*
SMILES,TDP1 cell noCPT,DT40 TDP1 CPT,Gal4-VP16 FLuc,RORgamma inh,ALOX12 inh,ELG1 repair inh
COc1ccc(-c2ccc(C)cc2)cc1C1C2C=CCC(C)C2C(=O)N1Cc1ccccc1 (centres undefined),x,x,-12.6%,40.9%,x,x
COc1ccc2nc(SCC(=O)N(C)C3CCCCC3)[nH]c2c1,-5.0%,-16.1%,x,x,0.0%,18.7%
Cc1cccc(N2CCN(C(=O)c3cn(C4CCCCC4)c(=O)c4c3c3ccccc3n4C)CC2)c1C,16.4µM*,u,x,x,-24.0%,x
O=C(NCc1ccccc1Cl)C1CCC(CNS(=O)(=O)c2ccc(Cl)cc2)CC1 (centres undefined),-12.5%,-27.9%,x,x,-14.2%,x
COc1ccc(-c2ccc3c(N)c(C(=O)NCc4ccc(Cl)cc4)sc3n2)cc1,14.6µM*,u,x,x,u,x
COC(=O)c1ccccc1NC(=O)C1CCN(S(=O)(=O)Cc2ccccc2Cl)CC1,x,x,x,x,-9.9%,x
S=c1[nH]nc(Cc2ccccc2)n1-c1ccc(Cl)cc1,6.5%,12.8%,u,2.24µM*,u,3.6%
CCOC(=O)N1CCC(Nc2c(N3CCN(c4cccc(C(F)(F)F)c4)CC3)c(=O)c2=O)CC1,u,23.1µM*,u,u,5.7%,18.4µM*
O=[S+]1([O-])NCC2(CCN(Cc3c(F)cccc3F)C2)Oc2ccncc21 (centres undefined),x,x,x,x,5.1%[6.33 µM],x
COc1cccc(C(=O)NC(=S)N2CCN(c3ccc(C(F)(F)F)cc3[N+](=O)[O-])CC2)c1,u,u,0.631µM*,0.562µM*,-21.4%,-19.9%
O=C1NCCCCCCN(C(=O)Cc2ccccc2)[C@H]2C[C@H](c3nc(Cc4ccccc4)no3)C[C@@H]12,x,x,x,x,14.9%,x
CC1CN(C(=O)COc2cc3oc(=O)cc(-c4ccccc4)c3cc2Cl)CCO1 (centres undefined),x,x,x,x,-6.0%,x
CCC1CCc2nc3sc(C(=O)Nc4ccc(F)cc4F)c(N)c3cc2C1 (centres undefined),u,8.2µM*,x,x,-21.2%,x
CCOC(=O)C1=C(C)NC(C)=C(C(=O)OCC)C1C(=O)OCC(=O)NC1CCCCC1,23.1µM*,25.9µM*,x,x,-1.2%,10.3µM*
COc1ccc(NC(=O)Cn2c(=O)oc3cc(S(=O)(=O)N4CCCC4)ccc32)cc1,-20.2%,-18.2%,-8.0%,23.6%,10.1%,14.9%
c1ccc(-n2cc(CN3CCCCC3c3ccccn3)nn2)cc1 (centres undefined),x,x,x,x,20µM*,x
CCOC(=O)c1[nH]c2ccccc2c1NC(=O)CC(C)C,2.0%,-3.9%,5.8%,0.0%,3.0%,-10.8%
Cc1ccc(-c2nnc(Nc3ccc4c(c3)OCO4)c3ccccc23)cc1S(=O)(=O)NCCO,16.4µM*,u,-6.8%,u,8.3%,u
O=C(NCc1ccco1)C12CN(Cc3ccccc3)CC1C(c1ccc([N+](=O)[O-])cc1)=NO2 (centres undefined),u,16.4µM*,-9.9%,43.3%,u,-21.4%
CC(=O)NNC(=S)NCc1ccc(C)cc1,x,x,x,x,28.7%,x
COC(=O)C(Cc1ccccc1)NC(=O)C(CC(C)C)NC(=O)OC(C)(C)C (centres undefined),-27.0%,-0.2%,-8.1%,12.5%,-0.1%,7.8%
COc1ccccc1/C=C/C(=O)c1cc(F)ccc1OC(=O)c1ccccc1,x,x,x,x,-14.4%,x
COc1cccc(-c2nc3nc(C)cc(C)n3c2NCc2ccccc2)c1,11.6µM*,u,x,x,0.0%,x
